Experimental data: PubChem BioAssay AID1159580 (chemical genetic matrix, 2015)
Out of some 5,500 compounds screened, about 2,000 (36%) were called active. Another 18% or so got no clear call; they are omitted. No stated cut-off is given here; in the data, active means normalized growth mostly below about 0.91 (no sharp cut-off); inconclusive means no clear call, values can overlap the other calls; inactive means mostly above about 0.92. Some of the results follow.

Assay: chemical genetic growth profiling, strain panel (AID 1159580);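 further: tested at 20 µM; growth read once vehicle control cultures reached saturation at 30 °C; 1 = growth at the plate median or of vehicle wells; lower values mean less growth of the strain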
Conditions: growth OD

Measured: normalized growth

COc1ccc2c(c1)[nH]c1c(C)nccc12
inactive: S. cerevisiae deletion strains, locus YJR075W, strain HOC1, hits give low values 1.02 | S. cerevisiae deletion strains, locus YKL009W, strain mrt4, hits give low values 0.954 | S. cerevisiae deletion strains, locus YKL068W, hits give low values 0.978 | S. cerevisiae deletion strains, locus YKL085W, strain MDH1 (second series), hits give low values 0.979 | S. cerevisiae deletion strains, locus YKL085W, strain MDH1, hits give low values 0.979 | S. cerevisiae deletion strains, locus YKL160W, strain elf1, hits give low values 0.996 | S. cerevisiae deletion strains, locus YKL190W, strain CNB1, hits give low values 1.01 | S. cerevisiae deletion strains, locus YKR001C, strain vps1, hits give low values 0.962 | S. cerevisiae deletion strains, locus YKR026C, strain gcn3, hits give low values 0.978 | S. cerevisiae deletion strains, locus YKR091W, strain srl3, hits give low values 0.996 | S. cerevisiae deletion strains, locus YLL001W, strain dnm1, hits give low values 0.987 | S. cerevisiae deletion strains, locus YLL026W, hits give low values 0.993 | S. cerevisiae deletion strains, locus YLL041C, strain sdh2, hits give low values 0.993 | S. cerevisiae deletion strains, locus YLR027C, strain aat2, hits give low values 0.992 | S. cerevisiae deletion strains, locus YLR039C, strain RIC1, hits give low values 1.22 | S. cerevisiae deletion strains, locus YLR058C, strain SHM2, hits give low values 1.01 | S. cerevisiae deletion strains, locus YLR102C, strain apc9, hits give low values 0.981 | S. cerevisiae deletion strains, locus YLR113W, strain HOG1, hits give low values 1 | S. cerevisiae deletion strains, locus YLR221C, strain rsa3, hits give low values 0.995 | S. cerevisiae deletion strains, locus YLR258W, strain gsy2, hits give low values 0.995 | S. cerevisiae deletion strains, locus YLR262C, strain YPT6 (second series), hits give low values 1.03 | S. cerevisiae deletion strains, locus YLR262C, strain YPT6, hits give low values 1.21 | S. cerevisiae deletion strains, locus YLR268W, strain sec22, hits give low values 1 | S. cerevisiae deletion strains, locus YLR320W, strain mms22, hits give low values 1 | S. cerevisiae deletion strains, locus YLR330W, strain CHS5, hits give low values 0.997 | S. cerevisiae deletion strains, locus YLR342W, strain FKS1 (second series), hits give low values 1.02 | S. cerevisiae deletion strains, locus YLR342W, strain FKS1, hits give low values 1 | S. cerevisiae deletion strains, locus YLR357W, strain rsc2, hits give low values 0.978 | S. cerevisiae deletion strains, locus YLR370C, strain arc18, hits give low values 1 | S. cerevisiae deletion strains, locus YLR371W, strain rom2, hits give low values 0.979 | S. cerevisiae deletion strains, locus YLR384C, strain iki3, hits give low values 0.999 | S. cerevisiae deletion strains, locus YLR418C, strain cdc73, hits give low values 1.03 | S. cerevisiae deletion strains, locus YML016C, strain PPZ1, hits give low values 1.01 | S. cerevisiae deletion strains, locus YML032C, strain rad52, hits give low values 0.926 | S. cerevisiae deletion strains, locus YML120C, strain ndi1, hits give low values 1 | S. cerevisiae deletion strains, locus YML124C, strain tub3, hits give low values 0.982 | S. cerevisiae deletion strains, locus YMR058W, strain fet3, hits give low values 0.983 | S. cerevisiae deletion strains, locus YMR078C, strain ctf18, hits give low values 0.976 | S. cerevisiae deletion strains, locus YMR125W, strain sto1, hits give low values 0.975 | S. cerevisiae deletion strains, locus YMR129W, hits give low values 0.988 | S. cerevisiae deletion strains, locus YMR205C, strain PFK2, hits give low values 0.999 | S. cerevisiae deletion strains, locus YMR223W, strain ubp8, hits give low values 0.962 | S. cerevisiae deletion strains, locus YMR231W, strain pep5, hits give low values 1.01 | S. cerevisiae deletion strains, locus YMR263W, strain SAP30, hits give low values 1.01 | S. cerevisiae deletion strains, locus YMR307W, strain GAS1, hits give low values 1.12 | S. cerevisiae deletion strains, locus YNL067W, strain RPL9B, hits give low values 0.971 | S. cerevisiae deletion strains, locus YNL071W, strain lat1, hits give low values 0.991 | S. cerevisiae deletion strains, locus YNL128W, strain TEP1, hits give low values 1.03 | S. cerevisiae deletion strains, locus YNL153C, strain GIM3, hits give low values 1.02 | S. cerevisiae deletion strains, locus YNL183C, strain NPR1, hits give low values 0.982 | S. cerevisiae deletion strains, locus YNL209W, strain ssb2, hits give low values 0.996 | S. cerevisiae deletion strains, locus YNL233W, strain BNI4, hits give low values 1.01 | S. cerevisiae deletion strains, locus YNL248C, strain rpa49, hits give low values 0.966 | S. cerevisiae deletion strains, locus YNL250W, strain rad50, hits give low values 0.986 | S. cerevisiae deletion strains, locus YNL271C, strain bni1, hits give low values 0.991 | S. cerevisiae deletion strains, locus YNL298W, strain CLA4, hits give low values 0.968 | S. cerevisiae deletion strains, locus YNL307C, strain MCK1, hits give low values 0.967 | S. cerevisiae deletion strains, locus YNL322C, strain KRE1 (second series), hits give low values 1 | S. cerevisiae deletion strains, locus YNL322C, strain KRE1, hits give low values 1.01 | S. cerevisiae deletion strains, locus YNR049C, strain mso1, hits give low values 0.997 | S. cerevisiae deletion strains, locus YNR052C, strain pop2, hits give low values 0.961 | S. cerevisiae deletion strains, locus YOL006C, strain TOP1, hits give low values 0.963 | S. cerevisiae deletion strains, locus YOL012C, strain htz1 1.03 | S. cerevisiae deletion strains, locus YOL147C, strain pex11, hits give low values 0.984 | S. cerevisiae deletion strains, locus YOR001W, strain rrp6, hits give low values 1.02 | S. cerevisiae deletion strains, locus YOR061W, strain CKA2, hits give low values 1.04 | S. cerevisiae deletion strains, locus YOR069W, strain VPS5, hits give low values 1 | S. cerevisiae deletion strains, locus YOR070C, strain gyp1, hits give low values 0.995 | S. cerevisiae deletion strains, locus YOR080W, strain dia2, hits give low values 1.01 | S. cerevisiae deletion strains, locus YOR083W, strain WHI5, hits give low values 0.996 | S. cerevisiae deletion strains, locus YOR106W, strain vam3, hits give low values 0.983 | S. cerevisiae deletion strains, locus YOR136W, strain idh2, hits give low values 0.971 | S. cerevisiae deletion strains, locus YOR144C, strain elg1, hits give low values 0.988 | S. cerevisiae deletion strains, locus YOR184W, strain ser1, hits give low values 0.953 | S. cerevisiae deletion strains, locus YOR231W, strain MKK1, hits give low values 1 | S. cerevisiae deletion strains, locus YOR265W, strain rbl2, hits give low values 0.996 | S. cerevisiae deletion strains, locus YOR270C, strain vph1, hits give low values 0.974 | S. cerevisiae deletion strains, locus YOR290C, strain snf2, hits give low values 0.99 | S. cerevisiae deletion strains, locus YOR316C, strain cot1, hits give low values 0.985 | S. cerevisiae deletion strains, locus YPL051W, strain arl3, hits give low values 0.986 | S. cerevisiae deletion strains, locus YPL055C, strain LGE1, hits give low values 1.02 | S. cerevisiae deletion strains, locus YPL078C, strain atp4, hits give low values 0.995 | S. cerevisiae deletion strains, locus YPL106C, strain sse1, hits give low values 0.972 | S. cerevisiae deletion strains, locus YPL240C, strain hsp82, hits give low values 0.981 | S. cerevisiae deletion strains, locus YPL241C, strain CIN2, hits give low values 1.01 | S. cerevisiae deletion strains, locus YPL256C, strain CLN2, hits give low values 1.01 | S. cerevisiae deletion strains, locus YPR119W, strain clb2, hits give low values 0.988 | S. cerevisiae deletion strains, locus YPR141C, strain kar3, hits give low values 0.979 | S. cerevisiae deletion strains, locus YPR163C, strain tif3, hits give low values 0.975 | S. cerevisiae deletion strains, locus YPR167C, strain met16, hits give low values 1 | S. cerevisiae deletion strains, strain wtn01, hits give low values 0.998 | S. cerevisiae strains, strain wild type, hits give low values 0.998
